Source: PubChem
Most compounds without a hit are left out; they make up all but 19% or so of the library.
Giardia killer: kills Giardia lamblia | activity change, % at 7.66 µM, hits read low | hit rate 0.15% among 340,000 | Giardia lamblia trophozoite viability; in the data active = activity change below about -80%; inconclusive = between about -30% and that limit;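 note: parasites exposed to compound for two days anaerobically before the ATP read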
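Anaerobic 48 hrs incubation at 37 deg C of 100 trophozoites/well with test compounds; ATPLite 1-Step luminescence, 15-30 min RT, reports cellular ATP as viability.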
DT40 TDP1 CPT: DT40-hTDP1 cell growth loss with CPT; chicken DT40 Tdp1-/-;hTDP1 cells + 20 nM CPT, ATP luminescence, 48 h; Potency, µM (titrated, usually from 46.2 µM), inactives show top-dose activity change, negative = growth inhibition, actives largely listed as inhibitors; hit rate 12% among 420,000; AID 686979; note: potency is the fitted concentration of half-maximal effect; nearly all actives have a fitted effect of over 55% in size
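Cell growth measured by CellTiter-Glo luminescence after a minimum 48 h, 37 C compound exposure with 20 nM CPT in Tdp1-knockout DT40 cells stably expressing hTDP1, seeded 400/well; qHTS titration format.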
IL-1B inflam inh: inhibitors of inflammasome signaling (IL-1 beta secretion); THP-1 LPS/ATP IL-1B secretion, AlphaLISA, 16 h; stronger effect = lower value; activity change, % at 57.5 µM; hit rate 4.7% among 360,000; AID 743279; in the data active = activity change below about -50%; inconclusive = mostly about -30% to -49%
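THP-1 cells pretreated 1 hr with compounds (up to 57.5 uM final), then stimulated with LPS (250 ng/mL final) plus ATP (1.25 mM final); secreted IL-1B measured by AlphaLISA after 16 hr, decreased signal indicating inhibition.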
TDP1 cell noCPT: qHTS for Inhibitors of human tyrosyl-DNA phosphodiesterase 1 (TDP1): qHTS in cells in absence of CPT. DT40 Tdp1-/- hTDP1 cells, no CPT, ATP luminescence, 48 h. Potency, µM (series often up to 46.2 µM), for inactives: at the highest dose activity change, negative = growth inhibition, actives largely listed as inhibitors. hit rate 15% among 420,000. AID 686978, 2013; note: potency is the fitted concentration of half-maximal effect; nearly all actives have a fitted effect of over 55% in size
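Stably hTDP1-transfected Tdp1-null chicken DT40 cells were treated with library compounds minus camptothecin and grown for at least 48 hr at 37 °C, after which cellular ATP was quantified by luminescence.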
ELG1 DNA repair: ELG1-dependent DNA repair inhibition | Potency, µM (doses to about 46.1 µM), for the others: at the highest dose activity change, negative = inhibition, usual class: inhibitors | AID 504467 | hit rate 2.3% among 330,000 | HEK293T ELG1-luciferase reporter, luminescence, 16 h; DNA damage induced by 5-fluorouridine; note: potency is the fitted concentration of half-maximal effect; nearly all actives have a fitted effect of over 55% in size
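HEK293T cells expressing luciferase-tagged ELG1 (2,000/well) received 5-Fluorouridine plus compound or DMSO for 16 hr at 37 °C. Luciferase was read by ONE-Glo luminescence after 30 min at room temperature.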
TDP1 block: blocks human tyrosyl-DNA phosphodiesterase 1. Q9NUW8. recombinant TDP1, AlphaScreen DNA substrate cleavage. Potency, µM (highest dose often 130 µM), for inactives: at the top dose activity change, negative = inhibition, hits mostly inhibitors. hit rate 0.28% among 350,000. AID 485290; note: potency is the fitted concentration of half-maximal effect; nearly all actives have a fitted effect of over 40% in size
Target sequence (Q9NUW8 whole entry, looked up): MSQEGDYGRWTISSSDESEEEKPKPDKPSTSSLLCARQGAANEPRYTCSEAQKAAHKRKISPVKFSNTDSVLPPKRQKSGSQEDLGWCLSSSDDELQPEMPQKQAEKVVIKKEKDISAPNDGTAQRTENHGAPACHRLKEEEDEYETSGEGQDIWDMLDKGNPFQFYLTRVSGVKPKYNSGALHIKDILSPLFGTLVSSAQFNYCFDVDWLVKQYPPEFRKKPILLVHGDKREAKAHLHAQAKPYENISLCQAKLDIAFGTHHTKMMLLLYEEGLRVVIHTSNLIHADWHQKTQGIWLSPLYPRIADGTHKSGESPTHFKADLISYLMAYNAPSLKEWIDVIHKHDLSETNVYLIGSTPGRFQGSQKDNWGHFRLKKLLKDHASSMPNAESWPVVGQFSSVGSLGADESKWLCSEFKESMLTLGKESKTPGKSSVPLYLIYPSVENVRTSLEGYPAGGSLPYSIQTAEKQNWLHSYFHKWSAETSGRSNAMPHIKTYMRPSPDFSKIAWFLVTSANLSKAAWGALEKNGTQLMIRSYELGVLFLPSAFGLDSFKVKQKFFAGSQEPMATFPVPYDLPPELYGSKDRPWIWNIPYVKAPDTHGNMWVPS
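E. coli-derived human Tdp1, 1 nM final. Cpd preinc 15 min RT; substrate 15 nM final, 5 min RT; AS bead mix 10 ug/ml final, 10 min RT. Signal loss = tyrosine-FITC cleavage. No-enzyme wells = max signal.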
* = called active by the depositor. Unless noted, calls come from the whole dose curve; as a rule, active = well fitted curve in the direction sought with a large enough effect; inconclusive = small, poorly fitted or top-dose-only effect, or another doubt; inactive = no such curve, though single readings can be large; an effect the other way counts as inactive or inconclusive. % is set by controls: 0 for no effect and ±100 for the full control effect.

Screening S=c1nc2ccccc2c2nc(-c3ccccc3Br)[nH]n12 returned Giardia killer 9, DT40 TDP1 CPT 2.1µM*, IL-1B inflam inh 17, TDP1 cell noCPT 1µM* and ELG1 DNA repair -7%.
Screening Cc1ccccc1S(=O)(=O)N1C[C@H]2CON(C)[C@H]2C[C@H]1c1cccc(Br)c1 returned Giardia killer -15, DT40 TDP1 CPT -20%, IL-1B inflam inh 2 and TDP1 cell noCPT inconclusive.
For CC1=NOC(=O)/C1=C/c1ccc(N(C)C)cc1 the results were Giardia killer 8, DT40 TDP1 CPT 3%, IL-1B inflam inh -6, TDP1 cell noCPT -11%, ELG1 DNA repair inconclusive and TDP1 block 5%.
`Cc1cc(Oc2nc3c(C)cccn3c(=O)c2/C=C(\C#N)S(=O)(=O)c2ccc(Cl)cc2)ccc1Cl` gave Giardia killer -10, DT40 TDP1 CPT inconclusive, IL-1B inflam inh -10, TDP1 cell noCPT 23µM*, ELG1 DNA repair 5% and TDP1 block -3%.
`O=C(c1ccco1)N1CCCN(Cc2nc(-c3ccc4c(c3)OCO4)no2)CC1` gave Giardia killer -22, DT40 TDP1 CPT -10%, IL-1B inflam inh 4, TDP1 cell noCPT 16µM*, ELG1 DNA repair 6% and TDP1 block 6%.
Screening CCCCCCCCN1C(=O)[C@H](CC(=O)NCc2cccs2)C[C@@]2(C(=O)OC)CCCCC=C12 returned DT40 TDP1 CPT 16µM*, IL-1B inflam inh -22 and TDP1 cell noCPT 15µM*.
`Cc1c(NC(=O)/C=C/c2cn(-c3ccccc3)nc2-c2ccc(F)cc2)c(=O)n(-c2ccccc2)n1C` gave Giardia killer -20, DT40 TDP1 CPT 15µM*, IL-1B inflam inh -7, TDP1 cell noCPT inconclusive, ELG1 DNA repair 4% and TDP1 block -2%.
`Cc1ccc(NC(=O)c2cc(C(C)(C)C)nn2Cc2ccccc2)cc1` gave Giardia killer 4, DT40 TDP1 CPT inconclusive, IL-1B inflam inh -81*, TDP1 cell noCPT 29µM*, ELG1 DNA repair inconclusive and TDP1 block 0%.
`Cc1ccsc1C1NC(=O)c2ccccc2N1` (stereo unspecified) gave Giardia killer 22, DT40 TDP1 CPT inconclusive, IL-1B inflam inh 34, TDP1 cell noCPT inconclusive, ELG1 DNA repair 9% and TDP1 block -6%.
Screening CCc1ccc(NS(=O)(=O)c2ccc(C(=O)N(C)C)s2)cc1 returned DT40 TDP1 CPT 18µM*, TDP1 cell noCPT 15µM* and TDP1 block -6%.
`CCOC(=O)C1(CCOc2ccccc2)CCN(Cc2ccc3nonc3c2)CC1` gave Giardia killer -3, DT40 TDP1 CPT inconclusive, IL-1B inflam inh -1, TDP1 cell noCPT 21µM*, ELG1 DNA repair -28% and TDP1 block -5%.
For Cc1cccnc1NC(=O)Cn1nc(-c2ccccc2)oc1=S the results were Giardia killer -17, DT40 TDP1 CPT -30%, IL-1B inflam inh 48, TDP1 cell noCPT inconclusive, ELG1 DNA repair inconclusive and TDP1 block 3%.
For c1ccc(-c2csc3ncnc(-n4cnc5ccccc54)c23)cc1 the results were Giardia killer -15, DT40 TDP1 CPT inconclusive, IL-1B inflam inh -11, TDP1 cell noCPT inconclusive, ELG1 DNA repair -18% and TDP1 block 2%.
Screening O=C(NCc1ccccc1Cl)c1cc2cccc3c2n1CCS3 returned DT40 TDP1 CPT 23µM*, TDP1 cell noCPT inconclusive and TDP1 block 6%.
`COC(=O)COc1ccc2c(=O)c(Oc3ccccc3)c(C)oc2c1` gave Giardia killer -3, DT40 TDP1 CPT 5%, IL-1B inflam inh 52, TDP1 cell noCPT -7%, ELG1 DNA repair 16% and TDP1 block 0%.
